Data reported in PubChem BioAssay (Tox21).
Where “and” joins values, the source holds several entries; their conditions need not be identical. Identical values can stand only once. Results filed as inconclusive are left out. A call without a number means that no potency is given here. Calls of active or inactive are those of the source. Calls follow the shape of the dose curve; as a rule, active = well fitted activation curve with a large enough effect in the signal ratio in the repeat runs (not every such curve was filed as active); inconclusive = weak or mixed curves, or effect the other way; inactive = no such curve, though single readings can be large or run the other way; the % refers to the signal ratio.
Potency is read from the fitted curve at half-maximal effect.

Each compound was assayed against Glucocorticoid receptor (Homo sapiens) (UniProt P04150) (assay: qHTS assay to identify small molecule agonists of the glucocorticoid receptor (GR) signaling pathway (AID 720691)). Conditions: GR-bla HeLa, beta-lactamase reporter ratio, 18 h; series mostly up to 62.4 µM; activation: at the top concentration.
Glucocorticoid receptor (Homo sapiens), sequence (P04150 whole entry, looked up): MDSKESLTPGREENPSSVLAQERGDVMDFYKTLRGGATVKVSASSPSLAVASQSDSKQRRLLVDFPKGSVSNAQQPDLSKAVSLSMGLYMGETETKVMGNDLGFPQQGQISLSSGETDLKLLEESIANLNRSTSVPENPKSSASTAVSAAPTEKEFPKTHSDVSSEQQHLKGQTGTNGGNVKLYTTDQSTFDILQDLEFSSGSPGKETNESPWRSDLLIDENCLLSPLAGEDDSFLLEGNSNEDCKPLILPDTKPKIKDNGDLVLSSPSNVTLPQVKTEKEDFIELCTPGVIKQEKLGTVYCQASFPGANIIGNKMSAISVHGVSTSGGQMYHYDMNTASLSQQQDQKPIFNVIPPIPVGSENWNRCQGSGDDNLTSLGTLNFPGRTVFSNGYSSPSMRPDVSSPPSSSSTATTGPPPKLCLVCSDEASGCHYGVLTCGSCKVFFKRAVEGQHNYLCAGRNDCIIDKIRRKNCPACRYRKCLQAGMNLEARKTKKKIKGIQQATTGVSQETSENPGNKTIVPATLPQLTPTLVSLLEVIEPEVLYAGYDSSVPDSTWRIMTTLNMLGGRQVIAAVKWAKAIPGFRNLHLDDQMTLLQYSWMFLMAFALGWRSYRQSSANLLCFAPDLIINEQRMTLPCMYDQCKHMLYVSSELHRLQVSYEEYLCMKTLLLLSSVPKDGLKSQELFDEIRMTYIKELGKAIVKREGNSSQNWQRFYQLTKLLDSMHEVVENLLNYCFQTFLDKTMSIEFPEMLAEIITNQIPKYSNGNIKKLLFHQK
From the text: U.S. Tox21 Program National Center for Advancing Translational Sciences [NCATS] NIH Chemical Genomics Center [NCGC] U.S. Environmental Protection Agency [EPA] National Institutes of Environmental Health Sciences [NIEHS] National Toxicology Program [NTP] U.S. Food and Drug Administration [FDA] Tox21 Assay Overview: The Glucocorticoid receptor (GR) is one of the members of the nuclear receptor family of ligand-dependent transcription factors. GR plays a critical role in carbohydrate, protein and lipid metabolisms and programmed cell death. CellSensor GR-bla HeLa cell line (Invitrogen) contains a beta-lactamase reporter gene under the control of the glucocorticoid response element stably integrated into HeLa cells, a cervical cancer cell line that expresses glucocorticoid receptor. The activation of the reporter gene under culture conditions can be detected by fluorescence intensity. This cell line has been used to screen the Tox21 10K compound library and to identify the compounds that activate the GR signaling.
Tox21 Assay Protocol Summary: The GR-bla HeLa cells were dispensed at 1500 cells/6 ul/well in 1536-well black wall/clear bottom plates using a Multidrop Combi (ThermoFisher Scientific, Waltham, MA) dispenser. After the assay plates were incubated at a 37 C/5% CO2 incubator for 4 hours, 23 nL of compounds dissolved in DMSO, positive controls or DMSO only was transferred to the assay plate by a pintool station (Kalypsys, San Diego, CA). The plates were incubated at 37 C for 18 hours. After 1 uL of LiveBLAzerTM B/G FRET substrate was added using a Flying Reagent Dispenser (Aurora Discovery, San Diego, CA), the plates were incubated at room temperature for 2 hours, and fluorescence intensity was measured by an Envision plate reader (PerkinElmer, Shelton, CT).
`c1ccc2[nH]c(-c3cscn3)nc2c1` was tested, and the Potency was “inactive”. With `Cc1ccc(O)c(-n2nc3ccccc3n2)c1` the Potency was “inactive”. `CC(=O)c1ccc(S(=O)(=O)NC(=O)NC2CCCCC2)cc1` was tested, and the Potency was “inactive”. For `CCCCOCCOCCSC#N`, the Potency was “inactive”. In the case of `N[C@@H](Cc1c[nH]c2ccccc12)C(=O)O`, the Potency is reported as “inactive”. With `CC(=O)Oc1ccccc1C(=O)O` the Potency was “inactive”. For `COC(=O)c1ccc(O)cc1`, the Potency was “inactive”. With `C=CCOC(=O)CC(C)C` the Potency was “inactive”. `CCCCC/C(C=O)=C\c1ccccc1` was tested, and the Potency was “inactive”. For `OCCCc1ccccc1`, the Potency was “inactive”. `COc1ccccc1O` was tested, and the Potency was “inactive”. In the case of `CC1=NN(c2ccccc2)C(=O)C1`, the Potency is reported as “inactive”. With `O=C(OCc1ccccc1)c1ccccc1` the Potency was “inactive”. `NC(=O)NO` was tested, and the Potency was “inactive”. With `O=c1c(-c2ccc(O)cc2)coc2cc(O)cc(O)c12` the Potency was “inactive”. With `COC(=O)c1ccc(C=O)cc1` the Potency was “inactive”. `CCCCOCCOCCOC(C)=O` was tested, and the Potency was “inactive”. With `Cc1cnc(NC(=O)C2=C(O)c3ccccc3S(=O)(=O)N2C)s1` the Potency was “inactive”. `NC(=O)N/N=C/c1ccc([N+](=O)[O-])o1` was tested, and the Potency was “inactive”. In the case of `CCCCCCCC(=O)OCC(O)CO` (stereo not given), the Potency is reported as “inactive”. With `CC(C)Cc1ccc(C(C)C(=O)O)cc1` (stereo not given) the Potency was “inactive”. With `Cc1c(N(C)CS(=O)(=O)O)c(=O)n(-c2ccccc2)n1C` the Potency was “inactive”. With `Cc1cccc(Nc2cc(Cl)nc(SCC(=O)O)n2)c1C` the Potency was “inactive”. With `NC(=O)c1ccc([N+](=O)[O-])cc1Cl` the Potency was “inactive”. With `CCCCCCCCCCCCCC(=O)OC(C)C` the Potency was “inactive”. `CCN1CCCC1=O` was tested, and the Potency was “inactive”. In the case of `Cn1cnc2c1c(=O)[nH]c(=O)n2C`, the “activation” value is reported as -0.839% (inactive). For `C[C@]12C[C@H](O)[C@H]3[C@@H](CCC4=CC(=O)CC[C@@]43C)[C@@H]1CC[C@@H]2C(=O)CO`, the Potency was 169 nM (active) and 69.3 nM (active) and 123 nM (active). With `CCCCOC(=O)CCCCCCCCC(=O)OCCCC` the “activation” value was -0.176% (inactive). With `C=C(C)OC(C)=O` the Potency was “inactive”. For `O=c1cc[nH]c(=O)[nH]1`, the Potency was “inactive”. With `NC(N)=NC(N)=NCCc1ccccc1` the Potency was “inactive”. For `COCC(C)N` (stereo not given), the Potency was “inactive”. `O=C(O)CN(CC(=O)O)CC(=O)O` was tested, and the Potency was “inactive”. With `NCCNc1cccc2ccccc12` the Potency was “inactive”. `O=C(O)CCCCC1CCSS1` (stereo not given) was tested, and the Potency was “inactive”. `COc1ccc(C(=O)c2ccccc2)c(O)c1` was tested, and the Potency was “inactive”. In the case of `N[C@@H](Cc1c[nH]c2ccc(O)cc12)C(=O)O`, the Potency is reported as “inactive”. For `CC(C)=CCC/C(C)=C/CO`, the Potency was “inactive”. `CC(O)COc1ccccc1` (stereo not given) was tested, and the Potency was “inactive”.
